D3 ag: qHTS of D3 Dopamine Receptor Agonist: qHTS; AID 652048, 2013; max activation, %; D3R DiscoveRx beta-arrestin cells, luminescence, 90 min; 410,000 compounds, 0.58% hits; in the data active = max activation above about 30%; also: 0% is about no effect
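Agonist-mode cell screen: cells plated at 1500/well and incubated overnight at 37 °C, then exposed to library compounds for 90 min at 37 °C. Detection reagent was added for 30–60 min at room temperature, and luminescence was read.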
PTHR1 agonist: qHTS for PTHR1 Agonists: Primary Screen; HEK293 GP2 PTHR1 cells, GloSensor cAMP luminescence, 1 h; Potency, µM (doses to about 115 µM), inactives show top-dose activation, hits mostly activators; 410,000 compounds, 0.075% hits; also: potency is read from the fitted curve at half-maximal effect; nearly all actives have a fitted effect of over 55% in size
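HEK-293-derived GP2 cells expressing PTHR1 and a GloSensor cAMP reporter, 3,000/well, plated overnight, given luciferin plus IBMX (each 0.5 mM as added) for 1 h at 37 °C, then compound for 1 h at 37 °C. Luminescence was read after 15 min at room temperature.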
DRD3 antagonist: qHTS of D3 Dopamine Receptor Antagonist: qHTS; D(3) dopamine receptor (Homo sapiens), P35462; D3R cells, DiscoveRx beta-arrestin luminescence, antagonist mode; active compounds read low; AID 652054, 2013; max response, negative = inhibition, %; 360,000 compounds, 2.5% hits; in the data active = max response below about -50%; inconclusive = no clear call, values can overlap the other calls; also: % is scaled to controls: 0 for no effect and ±100 for the full control effect
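Cells plated overnight at 1500 cells/well, then exposed to library compounds with dopamine controls for 90 minutes at 37 degrees C. DiscoveRx reagent added for 30–60 minutes at room temperature; luminescence read, quantitative HTS format.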
CBFb RUNX1 block: qHTS Assay for Compounds Blocking the Interaction Between CBF-beta and RUNX1 for the Treatment of Acute Myeloid Leukemia; AID 1477, 2009; Runt-related transcription factor 1 (Homo sapiens) + Core-binding factor subunit beta …; 230,000 tested, under 10 active; AlphaScreen CBFb-His/RUNX1-biotin binding, biochemical; Potency, µM (series often up to 59.8 µM), for inactives: top-dose activity, negative = inhibition, most hits filed as inhibitors; also: % of control where 0% means no effect
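CBF-beta (His) and RUNX1 (biotin), 30 nM each; 20 min preassociation; + compound, 15 min; + beads 50 ng each (Ni, streptavidin), 90 min; RT; AlphaScreen read.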
MBNL1 CUG block: qHTS Assay for Inhibitors of MBNL1-poly(CUG) RNA binding; Muscleblind-like protein 1 (Homo sapiens), Q9NR56; TR-FRET MBNL1-His/biotin-(CUG)12 binding, 665/545 ratio; 280,000 compounds, 0.036% hits; Potency, µM (top dose mostly 57.5 µM), for the others: at the highest dose activity change, negative = inhibition, most hits filed as inhibitors; active = well fitted inhibition curve with a large enough effect in the signal ratio, with a control signal flat, not every such curve was filed as active; inconclusive = small, poorly fitted or top-dose-only effect, or effect the other way, or a change in a side signal; inactive = no such curve, though single readings can be large or run the other way; the % refers to the signal ratio; also: potency is read from the fitted curve at half-maximal effect; % is scaled to controls: 0 for no effect and ±100 for the full control effect
Target sequence (Q9NR56 whole entry, looked up): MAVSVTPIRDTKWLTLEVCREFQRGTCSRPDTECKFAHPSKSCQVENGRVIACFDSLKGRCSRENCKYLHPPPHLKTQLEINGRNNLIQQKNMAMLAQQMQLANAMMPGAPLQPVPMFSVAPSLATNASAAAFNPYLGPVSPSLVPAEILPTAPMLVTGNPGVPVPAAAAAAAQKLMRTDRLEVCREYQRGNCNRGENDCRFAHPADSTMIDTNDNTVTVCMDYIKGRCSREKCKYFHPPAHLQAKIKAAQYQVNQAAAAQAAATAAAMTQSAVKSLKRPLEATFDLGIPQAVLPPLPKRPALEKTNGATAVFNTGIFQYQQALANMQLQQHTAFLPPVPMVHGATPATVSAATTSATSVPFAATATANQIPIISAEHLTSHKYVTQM
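Compound titration spanned 92 nM–58 uM against the MBNL1-His/biotin-(CUG)12 complex. After 60 min at room temperature with 5 nM streptavidin-XL665 and 0.055 ng/ul terbium anti-His, ratiometric 665/545 nm emission (Ex 340 nm) normalized to controls.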
a7 integrin act: qHTS for Activators of Integrin-Mediated Alleviation for Muscular Dystrophy. alpha7betagal myoblasts, beta-gal FDG fluorescence, 48 h. 350,000 compounds, 0.064% hits. Potency, µM (titrated, usually from 38.3 µM), for inactives: top-dose activation, most hits filed as activators;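 also: potency is read from the fitted curve at half-maximal effect; 100% = response of the positive control SU9516; nearly all actives have a fitted effect of over 60% in size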
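Alpha7betagal+/- myoblasts (passage 13) were plated 16-24 hr, then exposed to compounds (1:260 dilution of DMSO stock) for 48 hours at 37C. After MPER lysis, β-galactosidase reporter activity was read as FDG fluorescence (ex 480/em 540) after 30 minutes.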
Starred values were filed as active, the others as inactive; i = inactive; ? = inconclusive; / = not tested or not shown; [ ] = dose if it differs, or a comment. An excerpt weighted towards active compounds, which were near 2.8% of everything screened. Unless noted, calls follow the shape of the dose curve; as a rule, active = well fitted curve in the direction sought with a large enough effect; inconclusive = small, poorly fitted or top-dose-only effect, or another doubt; inactive = no such curve, though single readings can be large; an effect the other way counts as inactive or inconclusive.

SMILES	D3 ag	PTHR1 agonist	DRD3 antagonist	CBFb RUNX1 block	MBNL1 CUG block	a7 integrin act
CS(=O)(=O)N1CCN(c2ccccc2NC(=S)NC(=O)c2cccs2)CC1	-10.2	5.1%	-0.1	-27.6%	-4.2%	-18.0%
CN(C)c1ccc(-c2csc(C(C)(O)c3ccc(F)c(F)c3)n2)cc1 (stereo not drawn)	-2.4	-33.8%	7.9	/	/	/
CCCN1CCC(=O)N([C@H](COc2ccccc2)c2ccccc2)CC1	-74.5	i	-103.6*	/	9.4%	-27.9%
Nc1nc2n(n1)C(c1cccs1)CC(c1ccc(F)cc1)N2 (stereo not drawn)	1.5	i	-13.4	-3.1%	11.1%	-27.6%[7.66 µM]
Cc1c(C(=O)N2CCN(Cc3cccs3)CC2)oc2ccccc12	-24.0	-18.9%	-79.4*	/	/	21.8%
O=C1NC(=S)NC1=Cc1ccc(O)cc1	-10.8	-4.1%	-23.1	/	/	-21.9%
CC(C)(C)c1nn(-c2ccccc2)c2[nH]c(=O)c(CNCc3ccco3)cc12	-18.3	i	-17.4	1.2%	7.1%	0.5%
O=C(Nc1c(-c2ccccc2)[nH][nH]c1=O)c1ccc2c(c1)OCO2	-3.0	-4.1%	-11.5	/	/	/
Cc1ccc2nc3c(c(N)c2c1)CCN3c1ccccc1	-5.9	-71.7%	-77.5*	-0.4%	11.4%	-36.8%
O=C(NC(c1ccccc1)c1cnccn1)C1CCN(Cc2ccc(Cl)c(Cl)c2)CC1 (stereo not drawn)	-20.4	-14.6%	?	/	/	/
Cc1ccc2sc(NC(=O)CN3C(=O)c4ccccc4C3=O)nc2c1C	2.2	-18.3%	2.4	-2.8%[2.36 µM]	-2.6%	6.2%
Cc1cccc(C)c1N(CC(=O)N1CCN(C)CC1)S(C)(=O)=O	4.1	i	-79.2*	1.9%	-1.0%	-19.1%
Nc1ccc2oc3ncccc3c(=O)c2c1	1.5	-2.1%	-97.9*	0.1%	?	10.8%
O=C(NCCN1CCN(c2ccccc2)CC1)Nc1ccccc1Br	9.1	-22.7%	-78.6*	/	-0.6%	-1.8%
O=C1C=C(c2ccc(CO)cc2)C[C@@H](c2ccc3c(c2)OCO3)C1	-26.7	-23.5%	-50.8*	/	/	-15.9%
CCOC(=O)Cc1csc(NC(=S)NC(=O)c2cc(OC)c(OC)c(OC)c2)n1	0.3	i	-5.5	11.2%	-14.4%	3.55µM*
CC(=O)Nc1ccccc1OCC(=O)c1ccc2c(c1)OCO2	46.6*	-14.2%	13.3	0.4%	7.2%	0.0%
O=C(Nc1ccccc1-c1ccccc1)C(=O)Nc1ccccc1-c1ccccc1	/	/	/	0.0%	10.8%	/
Cc1cc(C)c(C)c(OCC(O)CN2CCN(c3ccccn3)CC2)c1 (stereo not drawn)	62.7*	-20.0%	-20.2	/	1.3%	0.0%
Cc1ccc(S(=O)(=O)NCc2ccc(C(=O)N3CCN(c4ccc([N+](=O)[O-])cc4)CC3)cc2)cc1	23.1	-41.2%	122.0	/	?	-73.0%
CCCC1CCc2c(sc(NC(=O)c3cccs3)c2C(N)=O)C1 (stereo not drawn)	19.8	-9.7%[57.5 µM]	-93.8*	3.0%	-3.9%	12.6%
COc1cc(S(=O)(=O)N2CCC(C(N)=O)CC2)c(C)cc1C	-15.5	-18.4%[57.5 µM]	-103.5*	-0.1%	-1.1%	15.5%
Cc1ccccc1C(=NCCCN(C)C)c1ccccc1C	-9.5	i	-75.3*	23.0%	/	-36.1%

Screening data from PubChem.
